DAX1 inh-1 = NR0B1 (DAX1) inhibition. actives 0.99% (n = 340,000). P51843. inhibition, % at 6.75 µM. HEK293 Gal4-DAX1 luciferase reporter, luminescence;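 active means inhibition above the mean over all tested compounds plus 3 SD, cut at about 4.2% in these data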;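 further: 0% = DAX1-transfected cells with DMSO and 100% = empty-vector control cells with DMSO; inhibition shows as a rise in luminescence from relieved DAX1 repression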
Target sequence (P51843 207-470 limits assumed): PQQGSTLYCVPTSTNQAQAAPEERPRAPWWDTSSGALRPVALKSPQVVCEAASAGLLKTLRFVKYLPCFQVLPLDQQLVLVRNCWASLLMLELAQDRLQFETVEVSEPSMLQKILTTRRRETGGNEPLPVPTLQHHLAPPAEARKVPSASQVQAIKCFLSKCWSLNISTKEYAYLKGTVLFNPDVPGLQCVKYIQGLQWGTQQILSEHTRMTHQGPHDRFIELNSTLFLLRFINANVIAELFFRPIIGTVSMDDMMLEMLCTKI
hgDAF-12 ag = agonists of H. glycines DAF-12 nuclear receptor; activation, % at 6.8 µM; actives 1.8% (n = 370,000); AID 687014; HEK293 GAL4-hgDAF12 UAS-luciferase reporter, agonist luminescence; normalized to butyrate control;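 active means activation above a cutoff set at the mean of all screened compounds plus 3 SD, cut at about 10% in these data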;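 further: 0% = DMSO wells and 100% = sodium butyrate wells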
SMARCA2 activ = activators of SMARCA2 function | AID 652017 | activation, % at 9.1 µM | actives 1% (n = 370,000) | MG213 cells, MMTV-luciferase reporter, dexamethasone, overnight; in the data active means activation above about 7.8%;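 further: 0% = vehicle wells and 100% = reference activator wells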
DAX1 inh-2 = blocks DAX1 repression of SF-1 activated StAR promoter; HEK293T StAR-luciferase reporter, SF-1/DAX-1 repression relief; inhibition, % at 6.8 µM; actives 1.1% (n = 370,000);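 active means inhibition above the mean over all tested compounds plus 3 SD, cut at about 3.6% in these data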;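 further: 0% = DAX-1 cells with DMSO and 100% = cells lacking DAX-1 with DMSO; higher inhibition means more luminescence from relief of DAX-1 repression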
ssDAF12 agonist = activates DAF-12 receptor from parasite S. stercoralis; HEK293 ssDAF-12/GRIP1 lit1-tk-luc reporter, luminescence; % of 3 µM dafachronic acid response; activation, % at 6.8 µM; actives 1% (n = 370,000);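 active means activation above the mean over all tested compounds plus 3 SD, cut at about 0.9% in these data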;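 further: 0% = DMSO-only wells and 100% = 3 µM delta7-dafachronic acid wells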
hcDAF12 agonist = activators of H. contortus DAF-12 nuclear receptor; AID 652067; actives 1.4% (n = 370,000); activation, % at 6.8 µM; HEK293 hcDAF-12 lit1-tk-luc reporter, luminescence; 0% DMSO, 100% Δ7-dafachronic acid;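 active means activation above the mean of all tested compounds plus 3 SD, cut at about 5.5% in these data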;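 further: 100% = response to 3 µM Δ7-dafachronic acid high control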
LXR ag = LXR-beta agonism as hcDAF-12 counter-screen. shares compounds with hcDAF12 agonist. HEK293 Gal4-LXR tk-luc reporter, luminescence, 24 h; normalized: DMSO 0%, positive control 100%. 3,400 tested, under 10 active. AID 743027. activation, % at 6.8 µM;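 active means mean percent activation of the reporter above a cutoff set as the average over tested compounds plus their standard deviation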
hcDAF12 ag = hcDAF-12 agonism, confirmation assay; AID 743032; shares compounds with hcDAF12 agonist; activation, % at 6.8 µM; HEK293 hcDAF-12 lit1-tk-luc reporter, luminescence; % of Δ7-dafachronic acid response; actives 61% (n = 3,400);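 active means mean activation across triplicate tests above the threshold derived from the earlier primary screen, cut at about 5.5% in these data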;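 further: 0% = DMSO only wells and 100% = 3 µM Δ7-dafachronic acid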
Starred values were filed as active, the others as inactive; . = no result given. Sampled rows, rich in hits. Any-hit rate of the full collection: about 4.8%.

SMILES | DAX1 inh-1 | hgDAF-12 ag | SMARCA2 activ | DAX1 inh-2 | ssDAF12 agonist | hcDAF12 agonist | LXR ag | hcDAF12 ag
Cc1csc(NC(=O)c2ccc(OCC3CCCO3)cc2)n1 (configuration not stated) | -1 | 13* | 1 | 4.3* | 0 | 6.7* | 1 | 4
Cc1nc(NS(=O)(=O)c2ccccc2)sc1C(C)(C)C | 2 | -4 | -3 | 0 | -2 | 3 | . | .
C=CCN1C(=O)[C@H](CC(=O)NCC23CC4CC(CC(C4)C2)C3)[C@@]2(C(=O)OC)CCCCC=C12 | . | -1 | -6 | 0 | -1 | -1 | . | .
COc1ccc(CNC(=S)OC2CCC23CCC(c2ccccc2)CC3)cc1 (configuration not stated) | . | -2 | 2 | -1 | -2 | 0 | . | .
COCCCNC(=O)C[C@H]1C[C@@]2(C(=O)OC)C(=C[C@H](C(C)(C)C)O[C@@H]2C)N(Cc2cccc3ccccc23)C1=O | . | 5 | -4 | -1 | -1 | -2 | . | .
Cc1c(C(=O)Nc2nccs2)oc2ccc(Br)cc12 | 3 | 10 | 4 | 4.1* | 2.3* | 9.2* | 2 | 13*
OCCCCc1nccc2c1[nH]c1ccccc12 | 0 | 0 | 4 | -1 | -1 | -3 | . | .
CCN1C(=O)N(C(C)=O)[C@H]2C[C@H](C(=O)N3CCCC3)[C@H](C)[C@H](c3ccccc3)C[C@H]21 | . | 0 | -6 | 1 | -1 | -1 | . | .
Cc1cc(O)c(C(=O)/C=C/c2ccc(Cl)cc2)c(=O)o1 | 1 | 6 | 1 | 1 | 1 | 13* | 0 | 0
CC(C)C[C@H]1COc2cccc(N3CCSCC3)c2S(=O)(=O)N1C | . | 0 | 1 | 0 | -1 | -2 | . | .
O=c1c2c3c(sc2nc2n1CCCCC2)CCC3 | 0 | 3 | 1 | 0 | -1 | 1 | . | .
COc1ccc(OCc2cc(C(=O)N(C)Cc3nnc(C)o3)no2)c(Cl)c1 | 1 | 10 | 0 | 1 | 0 | 6.6* | 1 | 3
CC(Sc1c[nH]c2ccccc12)C(=O)O (configuration not stated) | 1 | 1 | -4 | 1 | 0 | 8.5* | 0 | 5
c1ccc(-c2nc3cc4ccccc4cc3[nH]2)nc1 | -3 | 9 | 5 | 2 | 0 | 8.8* | 2 | 11*
CC(/C=N/NC(=O)c1cc(C2CC2)[nH]n1)=C\c1ccccc1 | 1 | -1 | -2 | 1 | -1 | 0 | . | .
COC(=O)C1CCN(S(=O)(=O)c2c(C)n(C)c(=O)n(C)c2=O)CC1 | 1 | 3 | 1 | 1 | -1 | -1 | . | .
O=C(/C=C/c1ccco1)Nc1ccc(-c2nc3ccccc3[nH]2)cc1 | -1 | -4 | 0 | -1 | -1 | -4 | . | .
Cc1ccc(NC(=O)C2Oc3ccccc3OC2C)cc1 (configuration not stated) | 0 | 2 | 1 | 0 | 0 | 9.1* | 0 | 6.9*
CCOc1cc(C(=O)N/N=C/c2cn(-c3ccccc3)nc2-c2cc3ccccc3o2)cc(OCC)c1OCC | 3 | 9 | 5 | 2 | 0 | 7.9* | 1 | 5.8*
CC(=O)Nc1c(C(=O)Nc2ccc3c(c2)OCO3)oc2ccccc12 | 3 | 9 | 3 | 2 | 1 | 7.6* | 1 | 6.8*
Cc1ccc(O)c(-c2cc(-c3ccc(F)cc3)no2)c1 | 7.7* | 20* | 5 | 3 | 4.0* | 19* | 2 | 18*
CC1=NN(c2ccccc2)C(=O)C1=Cc1ccccc1 | 1 | 1 | -4 | 0 | -1 | -1 | . | .
O=C(Nc1ccc(Br)cc1)c1cc2ccccn2n1 | 2 | 13* | -2 | 1 | 1 | 6.9* | 1 | 6
Fc1cnc(N2CCc3ccccc32)nc1N1CCc2ccccc21 | 2 | 1 | 1 | 0 | 0 | 2 | . | .
CCCC(=O)N1N=C(c2ccccc2)CC1c1cn(C)c2ccccc12 (configuration not stated) | 0 | 0 | -1 | 0 | -1 | 8.1* | 0 | 2
SMILES | DAX1 inh-1 | hgDAF-12 ag | SMARCA2 activ | DAX1 inh-2 | ssDAF12 agonist | hcDAF12 agonist | LXR ag | hcDAF12 ag
O=C(N=Nc1c(O)[nH]c2c(Cl)cc(Cl)cc12)c1ccccc1O | . | 5 | 2 | 1 | -1 | 1 | . | .
O=c1nc2s/c(=C\c3ccc(-c4ccccc4[N+](=O)[O-])o3)c(=O)n2nc1-c1ccccc1 | 0 | 3 | -1 | 0 | 0 | 6.9* | 0 | 3
CC(=O)Nc1cccc(NC(C)=C(C#N)C#N)c1 | -1 | 1 | -2 | 0 | -1 | 0 | . | .
COc1ccc(Cl)cc1NC(=O)COC(=O)c1ccc(Cl)nc1 | 0 | 5 | -1 | 0 | 1 | 6.7* | 0 | 2
O=C(/C=C1\OCc2cc(OCc3ccccc3)ccc21)OCc1ccccc1 | . | 4 | 0 | 1 | -1 | 0 | . | .
COc1ccc(-c2cc(C(=O)N3CCCCCC3)no2)cc1 | 6.2* | 9 | 2 | 2 | 0 | 7.6* | 1 | 4
CC1CC(C)CN(C(=O)CSCC(=O)Nc2nc(-c3cccs3)cs2)C1 (configuration not stated) | 0 | 7 | -2 | 1 | 1 | 8.2* | 0 | 5
C(#Cc1ccc2c(c1)COc1c3ccccc3nn1-2)c1ccccc1 | 4 | 8 | 5 | 1 | 0 | 4 | . | .
Cc1cc2nn(-c3ccccc3)nc2cc1NC(=O)c1cccs1 | 1 | 4 | 1 | 0 | -1 | 1 | . | .
Cc1ccc(-c2cc(C(F)F)n3ncc(C(=O)N4CCCc5ccccc54)c3n2)cc1 | 1 | 0 | 2 | 0 | -1 | 6.6* | 0 | -1
O=C(Cc1ccc([N+](=O)[O-])cc1)N1CCc2ccccc2C1 | 1 | -2 | -4 | 0 | -1 | 1 | . | .
Cc1nnc2nc(N)[nH]n2c1=O | . | 1 | -6 | 1 | -1 | -1 | . | .
O=C(CSc1ccccn1)Nc1ccc2c(c1)OCO2 | . | 8 | 2 | -1 | -2 | 3 | . | .
COc1ccc(C2=NN(S(C)(=O)=O)C(c3ccc4nccnc4c3)C2)cc1 (configuration not stated) | 0 | 7 | 4 | 1 | 1 | 8.4* | 0 | 4
COc1cc(Cl)ccc1OCc1cc(C(=O)NC(C)Cc2cnccn2)no1 (configuration not stated) | 2 | 13* | 4 | 3 | 1.5* | 8.5* | 1 | 6.0*

Screens deposited in PubChem BioAssay by The Scripps Research Institute Molecular Screening Center.
